# Test results published in PubChem BioAssay (NCATS).
# Several values for one entry are separate records, joined by “and”; a condition that tells them apart may be missing. Equal values may be shown once. Results filed as inconclusive are left out. More than one record can exist for a structure, and the calls need not agree. Activity calls are given as the source filed them. Calls come from the whole dose curve; as a rule, active = well fitted curve in the direction sought with a large enough effect; inconclusive = small, poorly fitted or top-dose-only effect, or another doubt; inactive = no such curve, though single readings can be large; an effect the other way counts as inactive or inconclusive.
# How the values were obtained:
# [1] = target: Cytochrome P450 2C9 (Homo sapiens) (UniProt P11712); assay: qHTS Assay for Inhibitors and Substrates of Cytochrome P450 2C9 (AID 883); conditions: recombinant CYP2C9, luciferin-H luminescence, 60 min; series mostly up to 11.4 µM; note: nearly all actives have a fitted effect of over 60% in size; note: potency is the fitted concentration of half-maximal effect; for activity change, negative = inhibition: % is set by controls: 0 for no effect and ±100 for the full control effect
# Cytochrome P450 2C9 (Homo sapiens), sequence (P11712 whole entry, looked up): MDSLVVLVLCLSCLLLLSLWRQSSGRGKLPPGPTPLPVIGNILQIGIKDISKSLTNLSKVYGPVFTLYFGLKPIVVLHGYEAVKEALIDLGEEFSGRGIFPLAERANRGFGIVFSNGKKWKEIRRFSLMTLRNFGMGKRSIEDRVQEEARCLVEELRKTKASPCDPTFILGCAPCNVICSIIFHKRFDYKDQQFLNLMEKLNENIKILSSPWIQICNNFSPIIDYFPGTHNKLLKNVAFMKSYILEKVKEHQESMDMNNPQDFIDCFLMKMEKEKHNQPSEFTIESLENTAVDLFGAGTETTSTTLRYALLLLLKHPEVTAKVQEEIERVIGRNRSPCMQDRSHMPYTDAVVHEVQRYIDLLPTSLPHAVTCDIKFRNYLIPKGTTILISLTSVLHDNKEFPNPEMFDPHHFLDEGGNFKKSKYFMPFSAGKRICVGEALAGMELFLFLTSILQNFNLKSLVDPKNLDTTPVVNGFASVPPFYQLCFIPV
# Outline: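 Signal: luciferase luminescence reporting luciferin produced by CYP2C9. Conditions: 10nM enzyme, Luciferin-H 100uM at KM, 25mM KPO4, 37C, 60 min NADPH-driven reaction. Reference: 57uM sulphaphenazole as 100% inhibition.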
# [2] = target: Cytochrome P450 3A4 (Homo sapiens) (UniProt P08684); assay: qHTS Assay for Inhibitors and Substrates of Cytochrome P450 3A4 (AID 884); conditions: recombinant CYP3A4, Luciferin-PPXE luminescence; series mostly up to 57.1 µM; note: nearly all actives have a fitted effect of over 50% in size; note: potency is the fitted concentration of half-maximal effect; for activity change, negative = inhibition: % is set by controls: 0 for no effect and ±100 for the full control effect
# Cytochrome P450 3A4 (Homo sapiens), sequence (P08684 whole entry, looked up): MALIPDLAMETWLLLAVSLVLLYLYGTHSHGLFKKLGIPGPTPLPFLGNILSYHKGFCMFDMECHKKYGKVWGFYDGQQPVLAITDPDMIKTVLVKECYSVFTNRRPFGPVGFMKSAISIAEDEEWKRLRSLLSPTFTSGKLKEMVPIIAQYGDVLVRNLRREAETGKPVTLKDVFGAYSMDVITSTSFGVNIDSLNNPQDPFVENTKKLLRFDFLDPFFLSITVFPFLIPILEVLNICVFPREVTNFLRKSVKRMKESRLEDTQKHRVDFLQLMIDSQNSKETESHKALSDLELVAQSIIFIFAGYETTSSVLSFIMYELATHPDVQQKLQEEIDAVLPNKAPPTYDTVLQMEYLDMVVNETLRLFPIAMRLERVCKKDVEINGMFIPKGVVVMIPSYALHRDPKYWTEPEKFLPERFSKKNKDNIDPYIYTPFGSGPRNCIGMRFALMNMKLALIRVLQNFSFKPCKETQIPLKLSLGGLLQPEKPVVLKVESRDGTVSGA
# Outline: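 20 nM human CYP3A4 with 25 uM Luciferin-PPXE (at KM) in 200 mM KPO4, preincubated 10 min with compound; NADPH regeneration started a 60 min RT reaction. Luciferin detected by luminescence, normalized to 57 uM ketoconazole as full inhibition.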
# [3] = target: Cytochrome P450 3A4 (Homo sapiens) (UniProt P08684); assay: qHTS Assay for Activators of Cytochrome P450 3A4 (AID 885); conditions: recombinant CYP3A4, Luciferin-PPXE luminescence, 60 min; series mostly up to 57.1 µM; note: nearly all actives have a fitted effect of over 65% in size
# Outline: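 20nM CYP3A4 + 25uM Luciferin-PPXE (=KM), 200mM KPO4; cpd 10 min RT; NADPH regen, 60 min RT; stop w/ detection buffer, 20 min; luminescence. Normalized to 57 uM ketoconazole.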
# [4] = target: Cytochrome P450 2D6 (Homo sapiens) (UniProt P10635); assay: qHTS Assay for Inhibitors and Substrates of Cytochrome P450 2D6 (AID 891); conditions: recombinant CYP2D6, luciferin-ME EGE luminescence; series mostly up to 11.4 µM;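 note: luciferin methyl ether substrate demethylated by CYP2D6 with NADPH regeneration; % is set by controls: 0 for no effect and ±100 for the full control effect; nearly all actives have a fitted effect of over 60% in size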
# Cytochrome P450 2D6 (Homo sapiens), sequence (P10635 whole entry, looked up): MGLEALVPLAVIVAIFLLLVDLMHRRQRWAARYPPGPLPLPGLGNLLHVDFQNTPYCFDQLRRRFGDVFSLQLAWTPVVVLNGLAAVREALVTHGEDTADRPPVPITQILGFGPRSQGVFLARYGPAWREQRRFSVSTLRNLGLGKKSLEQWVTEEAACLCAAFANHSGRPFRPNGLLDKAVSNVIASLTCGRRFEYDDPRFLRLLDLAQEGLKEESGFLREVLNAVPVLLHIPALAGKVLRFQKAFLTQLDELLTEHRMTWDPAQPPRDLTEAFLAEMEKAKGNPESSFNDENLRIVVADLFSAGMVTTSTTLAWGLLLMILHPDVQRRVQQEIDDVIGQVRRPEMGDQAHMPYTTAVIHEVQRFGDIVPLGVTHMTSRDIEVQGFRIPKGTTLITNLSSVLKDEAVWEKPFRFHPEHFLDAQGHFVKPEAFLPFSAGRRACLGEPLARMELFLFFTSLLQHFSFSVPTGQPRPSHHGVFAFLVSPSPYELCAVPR
# Outline: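 Human CYP2D6 (5 nM) with 30 uM Luciferin-ME EGE (at Km) in 100 mM KPO4, compound preincubated 10 min, then NADPH regeneration system for 60 min at room temperature. Luciferin read by luminescence; normalized to 1.43 uM quinidine.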
# [5] = target: Cytochrome P450 2C19 (Homo sapiens) (UniProt P33261); assay: qHTS Assay for Inhibitors and Substrates of Cytochrome P450 2C19 (AID 899); conditions: recombinant CYP2C19, luciferin-H EGE luminescence; series mostly up to 11.4 µM; note: nearly all actives have a fitted effect of over 60% in size; note: potency is the fitted concentration of half-maximal effect
# Cytochrome P450 2C19 (Homo sapiens), sequence (P33261 whole entry, looked up): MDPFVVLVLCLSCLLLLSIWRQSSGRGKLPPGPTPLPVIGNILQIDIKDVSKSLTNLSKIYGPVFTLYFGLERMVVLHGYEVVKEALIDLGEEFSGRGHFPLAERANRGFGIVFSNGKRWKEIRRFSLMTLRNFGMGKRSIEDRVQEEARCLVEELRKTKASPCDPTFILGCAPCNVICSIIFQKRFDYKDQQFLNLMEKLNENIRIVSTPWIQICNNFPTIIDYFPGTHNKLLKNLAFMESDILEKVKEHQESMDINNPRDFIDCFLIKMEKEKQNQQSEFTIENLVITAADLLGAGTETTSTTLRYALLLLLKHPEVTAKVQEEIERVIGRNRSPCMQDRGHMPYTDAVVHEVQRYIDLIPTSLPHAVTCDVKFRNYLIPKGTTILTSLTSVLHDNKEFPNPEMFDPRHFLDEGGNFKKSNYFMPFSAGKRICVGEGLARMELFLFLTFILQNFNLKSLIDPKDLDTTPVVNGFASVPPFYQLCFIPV
# Outline: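 Signal comes from luciferase acting on luciferin released by CYP2C19-mediated hydroxylation of Luciferin-H EGE, 10uM (KM). Assay mix: 5nM enzyme, 50mM KPO4; 60 min at 37C with NADPH regeneration. Data normalized against 57uM ketoconazole.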
Structure (SMILES),Potency [1],Potency [2],"activity change, positive = activation [3]",Potency [4],Potency [5],"activity change, negative = inhibition [2]"
COC(=O)NC(CC(C)=O)c1ccc2c(c1)OCO2 (stereo not drawn),inactive,3.98 µM (active),-67.3% [at 11.4 µM] (inactive),inactive,inactive,–
COc1ccc(O[C@H]2C=C[C@@H](c3ccccc3)O[C@H]2CO/N=C2/c3cc(OC)ccc3O[C@@H](c3cccc(OC)c3)[C@H]2O)cc1,3.16 µM (active),3.16 µM (active),-100% [at 11.4 µM] (inactive),–,501 nM (active),–
C=CCc1cccc(C2C(C)CCC3C(=O)N4C(Cc5c([nH]c6ccccc56)C4c4cc(OC)c(OC)c(OC)c4)C(=O)N32)c1 (stereo not drawn),inactive,3.98 µM (active),-74.3% [at 11.4 µM] (inactive),–,inactive,–
C=CCC1C=CC(Oc2ccc(OC)cc2)C(CO)O1 (stereo not drawn),inactive,3.98 µM (active),-64.8% [at 11.4 µM] (inactive),inactive,inactive,–
COC(=O)[C@@H]1CC[C@H](C)[C@@H](c2ccc(C)cc2)N1C(=O)c1ccc(/C=N\O[C@@H](C)c2cn([C@H](CO)Cc3ccccc3)nn2)cc1,3.16 µM (active) and 2.51 µM (active),1.26 µM (active) and 3.16 µM (active),-62.7% [at 11.4 µM] (inactive) and -101% [at 11.4 µM] (inactive),–,3980 nM (active),–
COc1ccc(/C=C/N(CCc2ccc(OC)c(OC)c2)C(C)=O)cc1,3.16 µM (active),2 µM (active),-88.6% [at 11.4 µM] (inactive),inactive,794 nM (active),–
COC(=O)C/C=C\[C@@H](C)[C@@H](/C=N\OC[C@@H]1O[C@H](c2ccccc2)C=C[C@@H]1Oc1ccc(OC)cc1)NS(=O)(=O)c1ccc(C)cc1,1.26 µM (active),5.01 µM (active),-96.1% [at 11.4 µM] (inactive),–,398 nM (active),–
COc1ccc(O[C@H]2C=C[C@@H](c3ccccc3)O[C@H]2COC(=O)CC/C(C)=N\O[C@@H](C)c2cn([C@H](CO)Cc3ccccc3)nn2)cc1,1.26 µM (active),3.98 µM (active) and 5.01 µM (active),-87.6% [at 11.4 µM] (inactive) and -97.7% [at 11.4 µM] (inactive),–,63.1 nM (active) and 631 nM (active),–
COc1ccc(OCC2Cc3c(-c4ccccc4)nc4c(c3CO2)CN(CCOc2ccccc2)CC4)cc1 (stereo not drawn),inactive,3.98 µM (active),-83.6% [at 11.4 µM] (inactive),inactive,inactive,–
CC1CCC2C(=O)OC(COc3ccc(C(C)(C)C)cc3)CN2C1c1ccc(Br)cc1 (stereo not drawn),inactive,–,-42.1% [at 11.4 µM] (inactive) and -33.2% [at 11.4 µM] (inactive),inactive,251 nM (active) and inactive,-22.1% [at 11.4 µM] (inactive) and -29.8% [at 11.4 µM] (inactive) and -21% [at 11.4 µM] (inactive)
CC(=O)c1ccc(C2C=CC(O)C(CO)O2)cc1 (stereo not drawn),inactive,–,–,inactive,inactive,-3.24% [at 11.4 µM] (inactive)
COC(C(C)/C=C/CC(=O)OCCCc1ccccc1)C1CCCCC1 (stereo not drawn),inactive,–,–,inactive,inactive,-20.5% [at 11.4 µM] (inactive)
COCC#Cc1ccc(C2NC(C(=O)O)CCC2C)cc1 (stereo not drawn),inactive,–,–,inactive,–,-8.92% [at 11.4 µM] (inactive)
COc1ccc(OC)c(C2OCCC=CC2C)c1 (stereo not drawn),inactive,–,–,inactive,inactive,-16.9% [at 11.4 µM] (inactive)
CC12C=C(/C=C/c3ccc(F)cc3)C(C)(C1)C(c1ccc(F)cc1)CC2=O (stereo not drawn),inactive,–,–,inactive,–,-18.4% [at 11.4 µM] (inactive)
COC(=O)C(C(C)=O)C(NC(=O)NCc1ccccc1)c1ccccc1 (stereo not drawn),inactive,3.98 µM (active),–,inactive,–,–
COC(=O)NC(CC(C)=O)c1ccccc1 (stereo not drawn),inactive,–,–,inactive,–,-12.9% [at 11.4 µM] (inactive)
CC1C=CCCOC1c1ccccc1 (stereo not drawn),inactive,–,–,inactive,–,-13.6% [at 11.4 µM] (inactive)
CNc1ccccc1C(=O)OCC(=O)c1ccccc1,inactive,–,–,inactive,–,-18.7% [at 11.4 µM] (inactive)
COC(=O)NC(CC(C)=O)c1cccs1 (stereo not drawn),inactive,–,–,inactive,–,-9.41% [at 11.4 µM] (inactive)
